Experiment [1] deals with Peroxisome proliferator-activated receptor gamma (Homo sapiens) (UniProt P37231). Description: qHTS assay for small molecule antagonists of peroxisome proliferator-activated receptor gamma signaling (AID 588537; active = well fitted inhibition curve with a large enough effect in the signal ratio, with a control signal flat, not every such curve was filed as active; the % refers to the signal ratio;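 also: reporter cells co-stimulated with 50 nM rosiglitazone agonist during compound treatment; % of control where 0% means no effect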). The gist of the method:
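Antagonist mode, beta-lactamase reporter in HEK293; charcoal/dextran FBS 1%; 3000 cells/well, 37 C 6-6.5 h; cpd titration + rosiglitazone 50 nM final, 16 h 37 C; CCF4, 2 h RT; 460/530 nm; Hill fit → IC50, efficacy.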
In general terms: Quantitative high-throughput screening tests each substance at several concentrations.

Experiment [2] addresses Thyroid hormone receptor beta (Homo sapiens) (UniProt P10828). In words: qHTS assay for small molecule agonists of thyroid hormone receptor beta signaling (AID 588545; calls by dose curve). The gist of the method: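 HEK 293 TR-UAS-bla; agonist mode; 18 hrs, 37 C; CCF4, ex 405/em 460 and 530 nm; norm. T3 10 nM = 100%, DMSO = 0%; Hill fit → EC50, efficacy.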
Experiment [3] is described as follows: qHTS assay for small molecule antagonists of retinoid X receptor alpha signaling (AID 588546; active = well fitted inhibition curve with a large enough effect in the signal ratio, with a control signal flat, not every such curve was filed as active; the % refers to the signal ratio;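 also: cells stimulated with 9-cis-retinoic acid as agonist; % is scaled to controls: 0 for no effect and ±100 for the full control effect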). Conditions: HEK293T RXRa-UAS-bla, beta-lactamase ratio, antagonist mode; measured here: W530 green channel, cytotoxicity proxy. The gist of the method:
(§1)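 Beta-lactamase reporter inhibition, read as CCF4 fluorescence ratio (ex 405, em 460/530 nm) after 2 h at RT. HEK293T UAS-bla cells, 2500/well, were stimulated with 9-cis-RA at 500 or 100 nM final alongside test compound for 18 h at 37 C.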

Experiment [4] concerns the target Retinoic acid receptor RXR-alpha (Homo sapiens) (UniProt P19793). The experiment is described as above. Conditions: HEK293T RXRa-UAS-bla, beta-lactamase ratio, antagonist mode. The gist of the method: as §1
Experiment [5] has as its target Voltage-gated inwardly rectifying potassium channel KCNH2 (Homo sapiens) (UniProt Q12809). Description: qHTS Assay for Small Molecule Inhibitors of the Human hERG Channel Activity (AID 588834).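 Also: lower thallium flux fluorescence means stronger hERG block; nearly all actives have a fitted effect of over 50% in size.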 Also: potency is read from the fitted curve at half-maximal effect. The gist of the method: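 Blockade is seen as reduced FluxOR thallium-flux fluorescence in U2OS cells expressing hERG from a BacMam construct, in Opti-MEM with 2% FCS. Concentration-response data fitted to the Hill equation for AC50.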

The target in experiment [6] is Glutaminase kidney isoform, mitochondrial (Homo sapiens) (UniProt O94925). In words: qHTS for Inhibitors of Glutaminase (GLS): LOPAC Validation (AID 624146).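 Also: glutamate product detected by oxidase and peroxidase coupled Amplex red fluorescence gain; series mostly up to about 46 µM; % is scaled to controls: 0 for no effect and ±100 for the full control effect; nearly all actives have a fitted effect of over 60% in size.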 The gist of the method: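 hKGA; 45 mM KH2PO4 pH 8.2 + 0.02% Tween-20; cpd via pin tool; 1 mM Gln soln; GluOx/HRP/Amplex Red; RT 30 min; fluor. t0 & final.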
Sequence of Glutaminase kidney isoform, mitochondrial (Homo sapiens) (O94925 whole entry, looked up, canonical isoform): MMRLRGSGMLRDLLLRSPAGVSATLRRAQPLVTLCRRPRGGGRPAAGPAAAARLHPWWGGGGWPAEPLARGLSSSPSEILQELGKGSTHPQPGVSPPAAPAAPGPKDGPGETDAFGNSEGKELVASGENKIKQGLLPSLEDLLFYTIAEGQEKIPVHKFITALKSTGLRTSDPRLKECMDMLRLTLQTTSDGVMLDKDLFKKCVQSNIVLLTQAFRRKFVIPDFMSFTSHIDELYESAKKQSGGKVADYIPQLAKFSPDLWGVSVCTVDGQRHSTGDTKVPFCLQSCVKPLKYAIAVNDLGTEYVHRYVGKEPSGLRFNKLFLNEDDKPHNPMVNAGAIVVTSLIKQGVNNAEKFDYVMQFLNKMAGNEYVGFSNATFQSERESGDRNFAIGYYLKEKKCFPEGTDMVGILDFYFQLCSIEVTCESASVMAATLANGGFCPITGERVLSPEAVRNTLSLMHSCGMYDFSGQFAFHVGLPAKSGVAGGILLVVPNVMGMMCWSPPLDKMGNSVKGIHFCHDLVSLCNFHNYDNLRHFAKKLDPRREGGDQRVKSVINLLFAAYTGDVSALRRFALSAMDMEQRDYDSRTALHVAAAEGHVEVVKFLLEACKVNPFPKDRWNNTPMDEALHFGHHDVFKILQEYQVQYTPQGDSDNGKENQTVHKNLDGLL
A short description of experiment [7]: qHTS of Trypanosoma Brucei Inhibitors: LOPAC Validation (AID 624147). Also: 0% is about no effect. The gist of the method:
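Screened from lowest to highest concentration, compounds were pinned into TbPYK/substrate mixtures, and ADP (130 uM final) was added. Plates sat at room temperature for 45 min prior to Kinase-Glo Plus detection by luminescence.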

The target of experiment [8] is Glucagon-like peptide 1 receptor (Homo sapiens) (UniProt P43220). In words: qHTS of GLP-1 Receptor Agonists: LOPAC Validation (AID 624148).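 Also: luminescence from a luciferase reporter switched on by cAMP; 0% is about no effect; higher luminescence signal means agonism.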 The gist of the method: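 Agonism scored as increased luciferase luminescence driven by cAMP in HEK293 clones carrying GLP-1R. Cells settled 12 hours, received compound for 4-6 hr at 37 deg C, 5% CO2, and were read after 12 min detection reagent at RT.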
Sequence of Glucagon-like peptide 1 receptor (Homo sapiens) (P43220 whole entry, looked up): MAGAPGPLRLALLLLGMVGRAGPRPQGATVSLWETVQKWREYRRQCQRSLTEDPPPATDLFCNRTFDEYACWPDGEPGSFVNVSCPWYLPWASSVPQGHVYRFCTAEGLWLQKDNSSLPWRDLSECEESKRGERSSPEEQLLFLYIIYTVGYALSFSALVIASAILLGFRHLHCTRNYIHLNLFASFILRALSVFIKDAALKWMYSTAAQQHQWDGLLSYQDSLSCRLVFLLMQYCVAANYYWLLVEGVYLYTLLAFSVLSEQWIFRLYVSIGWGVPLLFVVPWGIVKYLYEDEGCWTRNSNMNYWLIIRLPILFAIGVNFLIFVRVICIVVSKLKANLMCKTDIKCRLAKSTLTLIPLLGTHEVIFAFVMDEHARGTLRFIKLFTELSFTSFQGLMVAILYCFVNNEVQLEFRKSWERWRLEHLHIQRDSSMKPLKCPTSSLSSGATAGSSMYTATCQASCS

The nature of experiment [9]: qHTS of Nrf2 Activators: LOPAC Validation (AID 624149). Also: 0% is about no effect. The gist of the method:
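Luminescence read-out of ARE-luciferase activation: AREc32_Fluc cells treated with compounds for 24 hr at 37 deg C, then lysed with Steady-Glo for 30 min at room temperature before reading.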

Experiment [10] in a line: HTS Assay for Allosteric Antagonists of the Human D2 Dopamine Receptor: Hit Validation in HTRF (AID 624455). Also: potency is read from the fitted curve at half-maximal effect.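 Also: stable D1 dopamine receptor cell line scored for blocking the D1 response.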 The method in brief: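 First, antagonism was screened by calcium flux in a force-coupled, inducible Hek293 Trex D2 line challenged with EC80 dopamine. Hits then went into an HTRF assay in cells stably expressing D1, testing inhibition of the D1 response.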
A general note: TR-FRET usually uses a lanthanide donor and a delayed reading to cut background.

For experiment [11], the target named is Vitamin D3 receptor (Homo sapiens) (UniProt P11473). In words: qHTS assay for small molecule antagonists of vitamin D receptor signaling (AID 588541; calls by dose curve;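 also: receptor activated by calcitriol during compound treatment; series mostly up to about 77 µM; % is scaled to controls: 0 for no effect and ±100 for the full control effect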). The gist of the method: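 Antagonist-mode beta-lactamase reporter assay: HEK293T VDR-UAS-bla cells were exposed to titrated compound alongside 1-alpha,25-dihydroxyvitamin D3 at 3 nM final for 16 h. Values were normalized to the 50 nM agonist control and DMSO basal, with IC50 and efficacy from Hill equation fits.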
Sequence of Vitamin D3 receptor (Homo sapiens) (P11473 whole entry, looked up): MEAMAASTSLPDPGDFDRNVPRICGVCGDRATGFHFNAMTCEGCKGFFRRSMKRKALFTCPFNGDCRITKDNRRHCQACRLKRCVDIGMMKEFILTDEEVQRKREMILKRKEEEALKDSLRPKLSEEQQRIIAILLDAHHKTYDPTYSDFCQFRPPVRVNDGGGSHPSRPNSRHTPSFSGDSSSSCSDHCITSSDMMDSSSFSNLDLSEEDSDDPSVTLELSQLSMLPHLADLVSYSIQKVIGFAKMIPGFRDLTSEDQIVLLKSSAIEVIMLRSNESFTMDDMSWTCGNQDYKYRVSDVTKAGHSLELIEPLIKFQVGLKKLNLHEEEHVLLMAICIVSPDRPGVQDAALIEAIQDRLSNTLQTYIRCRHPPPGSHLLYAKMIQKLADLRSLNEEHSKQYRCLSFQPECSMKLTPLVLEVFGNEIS

For experiment [12] the target is unchanged. In words: qHTS assay for small molecule agonists of vitamin D receptor signaling (AID 588543; calls by dose curve;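 also: 0% = DMSO basal and 100% = reference agonist control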). The method in brief: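 Measured: β-lactamase reporter activity (CCF4, 405 nm excitation, 460/530 nm emission) in HEK293T VDR-UAS-bla cells after 16 h compound exposure at 37 °C. Normalization against 50 nM 1α,25-dihydroxyvitamin D3 and DMSO; Hill-fit EC50.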

The nature of experiment [13]: qHTS assay for small molecule agonists of retinoid X receptor alpha signaling (AID 588544; calls by dose curve; also: potency is read from the fitted curve at half-maximal effect). Conditions: HEK293T RXRa-UAS-bla, beta-lactamase reporter, 18 h; 530 nm emission.
Experiment [14] has as its target Retinoic acid receptor RXR-alpha (Homo sapiens) (UniProt P19793). The description is as above.
Experiment [15] concerns the target Thyroid hormone receptor beta (Homo sapiens) (UniProt P10828). Description: qHTS assay for small molecule antagonists of thyroid hormone receptor beta signaling (AID 588547; active = well fitted inhibition curve with a large enough effect in the signal ratio, with a control signal flat, not every such curve was filed as active; the % refers to the signal ratio;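 also: cells stimulated with 0.4 nM T3 agonist during compound exposure; series mostly up to about 77 µM; % is scaled to controls: 0 for no effect and ±100 for the full control effect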). Conditions: TR-UAS-bla HEK293, beta-lactamase ratio, antagonist mode, 18 h. The gist of the method: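 Inhibition of T3-driven (0.4nM final) beta-lactamase reporter activity was measured over 0.59 nM to 92 uM compound after 18 h at 37 C. The cells were GripTite HEK293 TR-UAS-bla in charcoal/dextran-stripped serum, with CCF4 ratio read-out and IC50 from Hill fits.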

Results filed as inconclusive are left out. Calls of active or inactive are those of the source. Unless noted, calls follow the shape of the dose curve; as a rule, active = well fitted curve in the direction sought with a large enough effect; inconclusive = small, poorly fitted or top-dose-only effect, or another doubt; inactive = no such curve, though single readings can be large; an effect the other way counts as inactive or inconclusive.

Sequence of Thyroid hormone receptor beta (Homo sapiens) (P10828 whole entry, looked up): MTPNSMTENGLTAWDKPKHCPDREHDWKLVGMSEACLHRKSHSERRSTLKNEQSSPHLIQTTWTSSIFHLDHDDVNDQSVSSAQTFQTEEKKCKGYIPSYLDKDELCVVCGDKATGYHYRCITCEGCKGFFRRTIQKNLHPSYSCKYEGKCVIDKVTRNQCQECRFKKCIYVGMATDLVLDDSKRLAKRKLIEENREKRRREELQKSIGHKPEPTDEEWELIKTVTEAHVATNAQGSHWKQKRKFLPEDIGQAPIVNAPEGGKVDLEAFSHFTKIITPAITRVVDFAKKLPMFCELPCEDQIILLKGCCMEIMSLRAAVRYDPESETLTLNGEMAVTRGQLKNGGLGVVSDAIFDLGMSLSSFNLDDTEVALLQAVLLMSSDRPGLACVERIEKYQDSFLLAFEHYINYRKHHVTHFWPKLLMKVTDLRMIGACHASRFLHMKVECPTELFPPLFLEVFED
Sequence of Voltage-gated inwardly rectifying potassium channel KCNH2 (Homo sapiens) (Q12809 whole entry, looked up): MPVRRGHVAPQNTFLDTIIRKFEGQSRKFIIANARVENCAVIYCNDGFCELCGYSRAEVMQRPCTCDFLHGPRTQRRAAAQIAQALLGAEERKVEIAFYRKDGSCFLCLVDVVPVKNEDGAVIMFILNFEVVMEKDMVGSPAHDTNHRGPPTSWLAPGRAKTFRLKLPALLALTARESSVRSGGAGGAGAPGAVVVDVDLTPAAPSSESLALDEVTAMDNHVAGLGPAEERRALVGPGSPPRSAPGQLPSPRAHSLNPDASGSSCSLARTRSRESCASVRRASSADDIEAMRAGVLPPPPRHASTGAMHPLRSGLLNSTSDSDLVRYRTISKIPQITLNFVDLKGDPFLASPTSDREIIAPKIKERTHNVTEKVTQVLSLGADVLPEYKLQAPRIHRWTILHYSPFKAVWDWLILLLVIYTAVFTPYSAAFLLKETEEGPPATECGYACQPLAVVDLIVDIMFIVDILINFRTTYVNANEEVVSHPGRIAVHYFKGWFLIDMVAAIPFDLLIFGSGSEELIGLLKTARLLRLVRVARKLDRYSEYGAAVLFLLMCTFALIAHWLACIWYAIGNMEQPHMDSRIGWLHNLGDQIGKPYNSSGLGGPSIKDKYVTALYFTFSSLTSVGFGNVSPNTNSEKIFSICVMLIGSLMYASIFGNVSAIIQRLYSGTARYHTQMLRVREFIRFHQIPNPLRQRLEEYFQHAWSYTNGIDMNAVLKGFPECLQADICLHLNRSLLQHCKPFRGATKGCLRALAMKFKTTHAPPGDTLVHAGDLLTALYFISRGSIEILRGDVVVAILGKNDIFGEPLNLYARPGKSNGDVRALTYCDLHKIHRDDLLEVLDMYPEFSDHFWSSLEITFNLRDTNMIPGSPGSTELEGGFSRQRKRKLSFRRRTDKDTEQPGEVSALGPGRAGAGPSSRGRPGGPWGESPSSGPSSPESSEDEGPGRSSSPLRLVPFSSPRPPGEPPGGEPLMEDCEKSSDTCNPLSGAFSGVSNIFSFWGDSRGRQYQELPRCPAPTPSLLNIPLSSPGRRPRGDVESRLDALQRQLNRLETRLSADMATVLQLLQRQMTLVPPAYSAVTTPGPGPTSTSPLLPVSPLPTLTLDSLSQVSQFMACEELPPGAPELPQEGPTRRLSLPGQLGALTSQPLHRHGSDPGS
Sequence of Retinoic acid receptor RXR-alpha (Homo sapiens) (P19793 whole entry, looked up): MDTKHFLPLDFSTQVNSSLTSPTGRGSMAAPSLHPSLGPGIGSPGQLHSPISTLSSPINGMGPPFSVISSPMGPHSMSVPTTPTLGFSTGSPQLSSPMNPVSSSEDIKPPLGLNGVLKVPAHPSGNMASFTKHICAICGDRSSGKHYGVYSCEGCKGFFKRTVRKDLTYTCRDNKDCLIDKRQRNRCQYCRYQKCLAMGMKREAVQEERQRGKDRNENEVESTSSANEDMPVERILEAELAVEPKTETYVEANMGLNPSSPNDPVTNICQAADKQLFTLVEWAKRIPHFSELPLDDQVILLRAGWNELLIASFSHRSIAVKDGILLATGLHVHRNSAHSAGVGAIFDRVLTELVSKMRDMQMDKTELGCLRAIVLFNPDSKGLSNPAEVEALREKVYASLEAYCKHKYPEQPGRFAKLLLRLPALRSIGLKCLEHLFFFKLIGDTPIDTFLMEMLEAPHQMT
Sequence of Peroxisome proliferator-activated receptor gamma (Homo sapiens) (P37231 whole entry, looked up): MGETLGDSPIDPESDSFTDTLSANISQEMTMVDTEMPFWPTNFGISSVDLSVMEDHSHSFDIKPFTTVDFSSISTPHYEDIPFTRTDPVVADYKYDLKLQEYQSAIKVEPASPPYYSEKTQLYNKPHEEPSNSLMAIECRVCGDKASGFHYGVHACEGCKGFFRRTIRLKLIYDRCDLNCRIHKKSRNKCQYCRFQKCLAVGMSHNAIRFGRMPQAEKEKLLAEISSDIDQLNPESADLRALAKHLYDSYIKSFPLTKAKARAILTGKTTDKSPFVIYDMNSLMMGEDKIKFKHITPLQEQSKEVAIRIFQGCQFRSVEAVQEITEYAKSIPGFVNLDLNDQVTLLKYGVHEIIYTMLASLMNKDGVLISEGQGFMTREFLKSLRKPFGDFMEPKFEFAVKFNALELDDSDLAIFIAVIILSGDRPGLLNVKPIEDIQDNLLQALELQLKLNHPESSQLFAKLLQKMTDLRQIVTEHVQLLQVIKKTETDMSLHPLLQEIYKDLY

As for `CCCc1c(OCCCOc2ccc(OCC(=O)O)cc2)ccc(C(C)=O)c1O`, the Potency result in [1], in experiment [5], in experiment [6], in [7], in experiment [8] and in experiment [9] was “inactive” throughout. The Potency entry in experiment [10] is “inactive”. Moreover, in experiment [2], the result was inactive. Also, the max response in experiment [3] is 32.8%; in experiment [4], -30.3% (inactive).

On to `COc1ccc(-c2ccc(N)[n+](CCCC(=O)O)n2)cc1`, for which the Potency result in experiment [5], in experiment [6], in [7], in experiment [8] and in experiment [9] was “inactive” each time.

As for `Nn1nnc2ccccc21`, the Potency entry in experiment [5], in experiment [6], in experiment [7], in experiment [8], in experiment [9] and in [10] was “inactive” in each case.

Turning to `Nc1ncnc2c1ncn2C1CCCO1` (configuration not stated), the Potency result in [5], in experiment [6], in experiment [7], in [8], in [9] and in experiment [10] was “inactive” each time.

With `NC(=O)c1ccccc1`, the Potency entry in experiment [1], in [14], in experiment [5], in experiment [6], in [7] and in experiment [8] was “inactive” in each case. The Potency entry in experiment [9] and in [10] was “inactive” throughout. Also, the compound was classed as inactive in experiment [11], in experiment [12] and in [2]. Moreover, the figures for the max response in experiment [13], in experiment [3] and in experiment [4] were -1.09%, -3.13% and 5.33% (inactive), respectively. For the same compound, the activity change % (negative = inhibition) in experiment [15] was -4.09% (inactive).

With `O=c1[nH]c2cc(Cl)ccc2c(O)c1-c1ccc(Oc2ccccc2)cc1`, the Potency result in experiment [5], in [6], in experiment [7], in experiment [8], in [9] and in experiment [10] was “inactive” throughout.

Regarding `C/C(=C\c1ccc(C(=O)O)cc1)c1ccc2c(c1)C(C)(C)CCC2(C)C`, the call in [11] and in experiment [12] was inactive. For the same compound, the max response was 0.91% in experiment [13], -6.55% in [3] and 9.51% (inactive) in experiment [4]. Also, the Potency in experiment [14] was 0.708 µM (active). Also, the Potency entry in experiment [5], in experiment [6], in experiment [9] and in experiment [10] was “inactive” throughout.

Turning to `NC1(C(=O)O)CCc2cc(C(=O)O)ccc21` (configuration not stated), the Potency entry in experiment [5], in [6], in experiment [7], in experiment [8], in [9] and in experiment [10] was “inactive” in each case.

Turning to `Cn1ccnc1`, the Potency result in experiment [5], in [6], in [7], in experiment [8] and in [9] was “inactive” throughout.

As for `CC(C)(C)NCC(O)COc1cccc2[nH]c(=O)[nH]c12` (configuration not stated), the Potency result in [5], in experiment [6], in [7], in experiment [8], in [9] and in [10] was “inactive” in each case.

Turning to `CCCCS(=N)(=O)CC[C@H](N)C(=O)O` (some centres not stated), the Potency result in [5], in [6], in experiment [7], in [8], in [9] and in [10] was “inactive” throughout.

With `Cn1c(=O)c2[nH]c(C3CCCC3)nc2n(C)c1=O`, the Potency entry in [5], in experiment [6], in experiment [7], in [8], in experiment [9] and in experiment [10] was “inactive” throughout.

With `CC(N)(Cc1ccc(O)c(O)c1)C(=O)O` (configuration not stated), the Potency result in experiment [5], in [6], in [7], in [8], in experiment [9] and in experiment [10] was “inactive” throughout.

In the case of `CCCn1c(=O)c2[nH]c(C3CCCC3)nc2n(CCC)c1=O`, the Potency result in experiment [5], in [6], in experiment [7], in experiment [8], in experiment [9] and in experiment [10] was “inactive” in each case.

Consider `CC(N)=O`, for which the Potency result in experiment [5], in [6], in experiment [7], in [8], in experiment [9] and in experiment [10] was “inactive” each time.

On to `Cn1c(=O)c2c(nc(/C=C/c3cccc(Cl)c3)n2C)n(C)c1=O`, for which the Potency in [5] was 11.2 µM (active). For the same compound, the Potency result in experiment [6], in [7], in experiment [8], in experiment [9] and in experiment [10] was “inactive” throughout.

As for `NCCCNCCCCNCCCN`, the Potency result in experiment [5], in experiment [6], in [7], in [8] and in [9] was “inactive” throughout. The Potency in [10] is 4.61 µM (active).

`O=[N+]([O-])c1cccc2c(Br)[nH]nc12`: the Potency result in [5], in [6], in experiment [7], in experiment [8], in experiment [9] and in [10] was “inactive” each time.

For `CCCC(=O)NCCc1c2n(c3ccc(OC)cc13)CCCc1ccccc1-2`, the Potency result in experiment [5], in experiment [6], in experiment [7], in [8], in [9] and in experiment [10] was “inactive” throughout.

Take `Fc1ccc(CN(C2=NCCN2)c2c(Cl)cccc2Cl)cc1`: the Potency in [5] was 10 µM (active). Also, the Potency result in experiment [6], in [7], in [8], in experiment [9] and in experiment [10] was “inactive” throughout.

In the case of `O=C(O)C1CCNCC1`, the Potency result in experiment [5], in experiment [6], in [7], in [8], in experiment [9] and in experiment [10] was “inactive” each time.

In the case of `C#CC(N)CCC(=O)O` (configuration not stated), the Potency entry in [5], in experiment [6], in [7], in [8], in [9] and in experiment [10] was “inactive” in each case.

Take `COc1ccccc1N1CCN(CCCCNC(=O)c2ccc3ccccc3c2)CC1`: the Potency in experiment [5] is 1.12 µM (active). Also, the Potency entry in experiment [6], in [7], in experiment [8], in experiment [9] and in experiment [10] was “inactive” throughout.

On to `C=CCn1c(=O)c2c(nc(-c3ccc(S(=O)(=O)O)cc3)n2C)n(C)c1=O`, for which the Potency entry in experiment [5], in experiment [6], in experiment [7], in [8], in experiment [9] and in experiment [10] was “inactive” throughout.

Turning to `CC(=O)/C(C)=N/O`, the Potency result in experiment [5], in [6], in experiment [7], in [8], in [9] and in experiment [10] was “inactive” in each case.

As for `CCCCCCCCCC(=O)NC(CN1CCOCC1)[C@H](O)c1ccccc1` (some centres not stated), the Potency in [5] was 12.6 µM (active). Moreover, the Potency result in experiment [6], in experiment [7], in [8], in experiment [9] and in experiment [10] was “inactive” each time.

Regarding `CCN1C(=O)C=CC1=O`, the Potency entry in [5], in experiment [6], in experiment [7], in experiment [8], in [9] and in experiment [10] was “inactive” in each case.

The values above are taken from PubChem BioAssay (NCATS).
